From PubChem
ASK1 primary: ASK1 kinase inhibitors, primary screen, biochemical, AlphaScreen; inhibition, % at 7.44 µM; Mitogen-activated protein kinase kinase kinase 5 (Homo sapiens), Q99683; hit rate 0.99% among 22,000; AlphaScreen MKK6 phosphorylation by ASK1, luminescence; in the data active = inhibition above about 35%;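 also: 0% = median of compound wells and 100% = no enzyme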
Target sequence (Q99683 whole entry, looked up): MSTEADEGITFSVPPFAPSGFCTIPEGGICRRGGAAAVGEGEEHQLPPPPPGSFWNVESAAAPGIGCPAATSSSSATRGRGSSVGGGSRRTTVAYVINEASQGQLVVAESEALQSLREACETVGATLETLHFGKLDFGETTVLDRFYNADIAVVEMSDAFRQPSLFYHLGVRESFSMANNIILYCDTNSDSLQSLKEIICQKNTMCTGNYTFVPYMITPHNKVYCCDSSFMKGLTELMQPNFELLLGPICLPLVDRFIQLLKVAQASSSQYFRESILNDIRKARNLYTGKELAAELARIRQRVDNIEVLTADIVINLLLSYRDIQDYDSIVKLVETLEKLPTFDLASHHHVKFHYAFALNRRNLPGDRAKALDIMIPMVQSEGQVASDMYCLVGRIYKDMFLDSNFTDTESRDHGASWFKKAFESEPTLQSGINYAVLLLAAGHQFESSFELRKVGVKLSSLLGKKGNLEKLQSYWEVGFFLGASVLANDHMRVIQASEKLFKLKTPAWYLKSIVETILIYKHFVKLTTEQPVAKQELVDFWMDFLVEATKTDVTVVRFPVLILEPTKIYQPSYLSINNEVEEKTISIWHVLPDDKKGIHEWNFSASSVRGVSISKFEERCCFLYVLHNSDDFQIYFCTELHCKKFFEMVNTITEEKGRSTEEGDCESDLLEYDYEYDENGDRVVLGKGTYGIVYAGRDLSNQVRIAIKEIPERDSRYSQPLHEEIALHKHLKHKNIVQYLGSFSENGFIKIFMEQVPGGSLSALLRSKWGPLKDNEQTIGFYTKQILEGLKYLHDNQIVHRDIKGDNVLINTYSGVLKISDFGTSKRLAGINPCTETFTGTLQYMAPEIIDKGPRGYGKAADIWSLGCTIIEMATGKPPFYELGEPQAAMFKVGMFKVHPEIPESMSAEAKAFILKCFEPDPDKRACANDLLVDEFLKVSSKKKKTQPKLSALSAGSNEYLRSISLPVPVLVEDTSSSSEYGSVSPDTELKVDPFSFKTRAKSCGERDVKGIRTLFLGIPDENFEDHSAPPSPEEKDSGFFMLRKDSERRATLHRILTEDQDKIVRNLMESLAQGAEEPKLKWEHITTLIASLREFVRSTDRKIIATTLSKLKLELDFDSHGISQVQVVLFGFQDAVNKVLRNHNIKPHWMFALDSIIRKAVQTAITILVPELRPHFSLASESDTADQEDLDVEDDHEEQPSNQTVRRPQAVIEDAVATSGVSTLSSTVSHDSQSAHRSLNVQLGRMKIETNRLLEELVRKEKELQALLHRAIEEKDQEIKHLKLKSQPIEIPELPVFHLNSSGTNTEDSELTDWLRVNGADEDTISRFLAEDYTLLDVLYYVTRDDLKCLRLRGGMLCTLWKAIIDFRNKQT
ULK1 primary: ULK1 kinase inhibitors, primary screen, biochemical, AlphaScreen | Serine/threonine-protein kinase ULK1 (Homo sapiens), O75385 | AlphaScreen Atg13 phosphorylation by ULK1, luminescence | inhibition, % at 5.96 µM | hit rate 1.9% among 30,000; in the data active = inhibition above about 43%;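 also: 0% = median of compound wells and 100% = no enzyme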
TruHits interf: AlphaScreen signal interference by compounds, dose response, artefact control for ASK1 inhibitor project, biochemical, TruHits beads; hit rate 20% among 220; shares compounds with ASK1 primary; IC50, µM; signal interference counterscreen;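 active = IC50 of 10 µM or lower in the counterscreen; inactive = IC50 above 10 µM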;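 also: loss of AlphaScreen light from TruHits beads alone with no ASK1 enzyme present; potency of signal reduction so a low IC50 flags an assay artifact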
The depositor's hits bear a star; i = inactive; · = not tested or not shown; ! = not active in a repeat. In the library only some 2.5% were active in any assay of this set; here they are far more common.

SMILES | ASK1 primary | ULK1 primary | TruHits interf
CN(C)c1cccc(Nc2ccc(-n3cc(CC(=O)Nc4ccc5c(c4)OCO5)c4ccccc43)nn2)c1 | 43.2* | 20.6 | >19
O=C(Cc1cn(-c2ccc(N3CCN(Cc4ccc5c(c4)OCO5)CC3)nn2)c2ccccc12)Nc1ccc(N2CCOCC2)cc1 | 38.8* | 21.5 | >20
Cc1cnc(-c2ccc(C(N)=O)cc2)nc1Nc1ccc(N2CCOCC2)cc1 | 36.2* | 29.6 | >20
CCSC(C)CC1C/C(=N/O)c2c(CC)n[nH]c2C1 (stereo not drawn) | · | -15.4 | ·
Nc1cccc(-c2nc(NCc3ccccc3)c3[nH]cnc3n2)c1 | -0.9 | -4.0 | ·
COc1cc(Nc2nc(N3CCc4ccccc4C3)nc3c2ncn3C(C)C)cc(OC)c1OC | 40.2* | -2.0 | >20.1
FC(F)(F)c1ccc(Cn2cnc3c(Nc4ccc(N5CCOCC5)cc4)nc(N4CCN(Cc5ccc6c(c5)OCO6)CC4)nc32)cc1 | 48.2* | -15.8 | >20.1
N#Cc1cc(-c2ccnc(Nc3ccc(N4CCCCC4)cc3)n2)cc(N2CCOCC2)c1 | 4.8 | -4.8 | ·
COc1ccc(CCNc2nc(NC3CCN(Cc4ccccc4)CC3)nc3c2ncn3-c2ccsc2)cc1 | 17.5 | 7.3 | ·
COc1ccc(-c2nc(NCCc3ccc(O)cc3)c3ncn(-c4ccsc4)c3n2)cn1 | 9.9 | -7.9 | ·
CN(C)c1cccc(Nc2ccc(-n3cc(CC(=O)Nc4ccccc4)c4ccccc43)nn2)c1 | 21.7 | 14.9 | ·
Cc1ncn(-c2ccc(Nc3nccc(-c4cc(F)cc(-c5cnoc5)c4)n3)cc2)n1 | 15.8 | 18.8 | ·
Cc1cnc(-c2csc3ccccc23)nc1Nc1ccc(N2CCOCC2)cc1 | 42.5* | -11.4 | >20.1
CS(=O)(=O)c1cccc(N2CCN(Cc3ccc(F)cc3)C2=O)c1 | · | -4.0 | ·
CC(=O)Nc1ccc(NC(=O)c2ccc(-c3ccc(C(=O)N4CCN(C)CC4)cc3)s2)cc1 | -14.2 | -3.5 | ·
NC(=O)c1ccc(-c2nc(N)c3ncn(-c4ccsc4)c3n2)cc1 | 3.9 | 5.3 | ·
Nc1cccc(-c2nc3ncnc(Nc4ccc(N5CCOCC5)cc4)c3[nH]2)c1 | 36.1* | 6.0 | >18.2
CCCNc1nc(Nc2ccc(N3CCOCC3)cc2)nc2c1ncn2Cc1ccc(C(F)(F)F)cc1 | 40.2* | -2.5 | i
CN(C)c1cccc(Nc2nccc(NCCOc3ccccc3)n2)c1 | 43.1* | -2.8 | i
CN(C)CCOc1cc(-c2cn[nH]c2)ccc1NC(=O)C1(C)COc2ccc(Cl)cc2C1 (stereo not drawn) | -3.9 | -13.1 | ·
COc1ccc(CCNc2cc(C)nc(N3CCc4ccccc4C3)n2)cc1 | 4.7 | -8.2 | ·
N[C@@H](Cc1ccc(O)c(O)c1)C(=O)O | · | 32.5 | ·
CC(C)n1cnc2c(Nc3ccc4c(c3)OCO4)nc(Nc3cccc(N(C)C)c3)nc21 | 37.0* | 15.6 | >19.9
O=C1CCCN1CCCNc1nc(N2CCN(Cc3ccc4c(c3)OCO4)CC2)nc2c1ncn2C1CCCCC1 | 13.1 | -5.6 | ·
CC(C)n1cnc2c(NCc3ccccc3)nc(-c3ccc(C(N)=O)cc3)nc21 | -2.0 | -18.5 | ·
SMILES | ASK1 primary | ULK1 primary | TruHits interf
CCNc1cc(C(=O)Nc2ccc3c(c2)OCO3)c2ccccc2n1 | -15.4 | -7.3 | ·
COc1ccc(-c2ncc(C)c(Nc3ccccc3)n2)cn1 | 10.8 | -23.8 | ·
Cc1ncn(-c2ccc(Nc3ncc4cccc(-c5ccc(N6CCOCC6)nc5)c4n3)cc2)n1 | 4.6 | 23.6 | ·
COc1cc2nc(Nc3cccc(N(C)C)c3)nc(NCc3cccc(C(F)(F)F)c3)c2cc1OC | 37.7* | -15.2 | i
Cc1nc(C)n(-c2ccc(Nc3nccc(-c4cccc(-n5nccn5)c4)n3)cc2)n1 | 39.2* | -15.3 | >19.2
Cc1noc(C)c1-c1nc(NC2CC2)c2ncn(C3CCCCC3)c2n1 | 4.9 | 0.7 | ·
Cc1ncn(-c2ccc(Nc3ncc4cccc(Nc5ccccc5)c4n3)cc2)n1 | 33.0 | -7.0 | ·
CCC(C(=O)Nc1cc(C)nn1-c1nc2c(c(=O)[nH]1)CCC2)c1ccccc1 (stereo not drawn) | · | 9.8 | ·
COc1cc(Nc2cc(C)nc(-c3ccc(C(=O)NC4CC4)cc3)n2)cc(OC)c1OC | 3.2 | -9.4 | ·
CNC(=O)Cn1c(CO)cnc1SCc1cccc(Cl)c1 | · | 8.8 | ·
Cc1ccc(-c2ncn(-c3ccc(Nc4ncc5cccc(-c6nccs6)c5n4)cc3)n2)cn1 | 20.2 | 2.6 | ·
CCN(CC)C(=O)C1CCCN(C(=S)Nc2ccccc2)C1 (stereo not drawn) | · | -3.3 | ·
Cn1cc(-c2ccc3cnc(Nc4ccc(-n5cnc(C(C)(C)C)n5)cc4)nc3c2)cn1 | -2.6 | 10.2 | ·
O=C(Cc1cn(-c2ccc(Nc3nccc4ccccc34)nn2)c2ccccc12)Nc1ccc2c(c1)OCO2 | 45.5* | 9.5 | >21.6
CC(=O)Nc1ccc(Nc2nc(N3CCOCC3)nc3c2ncn3C(C)C)cc1 | 2.9 | 32.2 | ·
NCCCCCC(O)(P(=O)(O)O)P(=O)(O)O | · | -9.0 | ·
Cc1ncn(-c2ccc(Nc3ncc4cccc(-c5ccn[nH]5)c4n3)cc2)n1 | 15.8 | 23.6 | ·
CC(C)n1cnc2c(Nc3ccc(N4CCOCC4)cc3)nc(-c3cccc(N)c3)nc21 | 4.4 | 25.5 | ·
Cc1cnc(Nc2ccc(-n3ccnc3)cc2)nc1N | -11.8 | 22.8 | ·
Cc1cc(NCc2cccc(C(F)(F)F)c2)nc(Nc2ccc(N3CCOCC3)cc2)n1 | 39.6*! | -9.1 | 4.58*
Nc1cccc(-c2nc3ccc(C(=O)NCCO)cc3s2)c1 | -14.8 | 5.1 | ·
Cc1ncn(-c2ccc(Nc3ncc4cccc(-c5cnn(-c6ccccc6)c5)c4n3)cc2)n1 | 9.7 | 16.5 | ·
COc1cc(Nc2ccnc(Nc3cccc(N(C)C)c3)n2)cc(OC)c1OC | 39.2* | 19.5 | 6.94*
CN(C)c1cccc(Nc2nccc(NCc3cccc(C(F)(F)F)c3)n2)c1 | 42.6* | -1.2 | >16.5
Nc1cccc(-c2nccc(NCc3nc4ccccc4[nH]3)n2)c1 | -4.9 | -2.0 | ·
SMILES | ASK1 primary | ULK1 primary | TruHits interf
COc1cccc(CNC(=O)c2c(C)nc3ccc(-c4ccnc(N)n4)cn23)c1 | 4.8 | 11.1 | ·
CCN(CC)C(=O)C1CCCN(c2nc(Nc3ccc(N4CCOCC4)cc3)c3ncn(Cc4ccc(C(F)(F)F)cc4)c3n2)C1 (stereo not drawn) | 56.0* | -17.4 | >20.1
CC(=O)c1cccc(-c2ncc(C)c(Nc3ccc(N4CCOCC4)cc3)n2)c1 | 14.9 | 18.7 | ·
COc1cc(Nc2nc(-c3ccc(C(N)=O)cc3)ncc2C)cc(OC)c1OC | 61.3* | 54.6* | >19.4
Cc1ncn(-c2ccc(Nc3nccc(-c4cc(F)cc(-c5ccnn5C)c4)n3)cc2)n1 | 19.2 | 14.9 | ·
O=C(NC1CC1)c1ccc(-c2nc(NCc3cccc(C(F)(F)F)c3)c3ncn(-c4ccccc4)c3n2)cc1 | 44.7* | -5.6 | >19.9
O=c1[nH]cccc1-c1ccc(Nc2nccc(-c3ccc4nc(C5CC5)[nH]c(=O)c4c3)n2)cc1 | 42.9* | 70.3* | >19.2
CN(C)c1cccc(Nc2nccc(Nc3ccc4c(c3)OCO4)n2)c1 | 36.3* | -1.8 | i
